From PubChem BioAssay (NCI) come the findings set out here.

About 83,000 compounds went through this panel and 20% of them were active in at least one assay; those are over-represented in the sample as a whole.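 Values shown are percent growth following 48 h exposure of cells in 96-well plates to a single concentration of compound; below 10 was considered active.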 A number with no mark means an inactive call. Activity calls are given as the source filed them.

In this test the test system is OVCAR-8 ovarian. Briefly: NCI-60 one-dose screen, 48 h (100 = growth as untreated, 0 = no growth, -100 = all killed). The following applies: 10 µM unless noted. The procedure:
Growth inhibition of the OVCAR-8 human tumor cell line is measured as a screen for anti-cancer activity. Cells are grown in 96 well plates and exposed to the test compound for 48 hours. Compounds are tested at a single concentration, which is 10^-5 M for most compounds. The reported endpoint is percent growth (GI% or GIPRCNT), where numbers from 0 - 100% represent growth inhibition, and numbers from -100% - 0 represent cell death. For example, a value of 40 represents 60% growth inhibition. A value of 0 means no net growth occurred over the course of the experiment. A value of -40 indicates 40% of cells at the beginning of the experiment died by the end of the experiment. A value of -100 means all cells are dead at the end of the experiment.
NCI-60 Human Tumor Cell Lines Screen was performed using the standard one-dose NCI protocol, which is described in more detail at https://dtp.cancer.gov/discovery_development/nci-60/default.htm.
Compounds with GIPRCNT values below 10 were considered active. Activity score was based on GIPRCNT using the following formula: […]
Score is 0 for GIPRCNT values of 100 or above, 50 for GIPRCNT values of 0, and 100 for GIPRCNT values of -100.
In the case of `Nc1ccc2c3c(cccc13)-c1ccccc1-2`, the growth was 99.1%.

Turning to `CC(=O)Oc1c(C)c(OC(C)=O)c2c(c1C(C)=O)OC1CC(=O)C(C(C)=O)=C(O)C21C` (stereo not given), the growth was 105%.

Regarding `O=C(CCc1nnc2sc(-c3ccc(Cl)cc3Cl)nn12)c1nc2ccccc2[nH]1`, the growth is -30.9% (active). The same measure for `Clc1cc(Cl)c(OCC#CI)cc1Cl`: 72.1%. Take `O=C(/C=C/c1ccccc1Cl)c1ccc(O)cc1`: the growth is 96.8%.

As for `O=C1CCCN1C1CCN(Cc2cc3ccccc3[nH]c2=O)c2ccccc21` (stereo not given), the growth was 101%. In the case of `NC(N)=NN=c1c(=O)c2ccccc2c1=O`, the growth is 81.5%. The same measure for `CCCCCCC/C(=N\N=C(N)N)c1ccc(O)cc1`: 60.4%; for `Nc1ccc(C2=Nc3cccc4cccc(c34)S2)cc1`: 93.6%; for `C[n+]1c2ccccc2c(Nc2ccc(N3CCCCC3)cc2)c2[nH]c3ccccc3c21`: -87.4% (active). Then `O=C(C(Br)Br)C(Br)C(Br)c1ccccc1` (stereo not given), with 88%; and `COc1cc(C2CC(c3ccc(C)cc3)=NN2C(C)=O)ccc1Oc1ccnc2cc(Cl)ccc12` (stereo not given), with 63.1%. The same measure for `Cc1ccc(C(C)C)cc1NC(=O)Nc1ccc([N+](=O)[O-])cc1`: 15.2%; for `COc1ccc(Cn2c(NCCCN(C)C)nc(=O)n(Cc3ccc(F)cc3)c2=O)cc1`: 98.9%; for `COc1ccc2c3c(c(OCCCN(C)C)nc2c1)-c1ccc(Cl)cc1C3=O`: -38.6% (active).

As to `CCOc1ccccc1C(=O)OCC(=O)Nc1cccc(S(=O)(=O)N(C)C)c1`, the growth is 92.9%. The same measure for `COC(=O)[C@]12CC[C@@H](C)[C@H](C)[C@@H]1C1=CC[C@@H]3[C@@]4(C)C=C(O)C(=O)[C@@]5(C)COC(=C54)C[C@@]3(C)[C@]1(C)CC2`: -20.5% (active). As for `CCC1=C(c2ccc(OC)cc2)C(C)(C)Oc2c1ccc(O)c2CN1CCCC1`, the growth is 58%.

Consider `CN(C)c1cccc2c(S(=O)(=O)N[C@H]3CC[C@H]4[C@@H]5CCc6cc(O)ccc6[C@H]5CC[C@]34C)cccc12`, for which the growth was 45.8%. Then `COc1cc(/C=C/C(=O)Nc2ccc3c(c2)/C(=C\c2cccn2C)C(=O)N3)cc(OC)c1OC`, with 37%; and `O=C(Oc1ccc[nH]c1=O)c1cccc(Cl)c1`, with 113%. Then `Fc1ccc(-c2nnc(-c3c(-c4ccc(F)cc4)nc4ncccn34)o2)cc1`, with 95.7%; and `O=C1/C(=C/c2ccc([N+](=O)[O-])s2)Oc2ccc(Br)cc21`, with -6.92% (active); and `O=C1C2C3C=CC(O3)C2C(=O)N1Nc1ccccc1` (stereo not given), with 105%.

`COc1cc(C2NC(c3ccc(Cl)cc3)C(C)/C(=N/NC(N)=S)C2C)cc(OC)c1OC` (stereo not given): the growth was 87.3%. Then `Clc1ccc(CCC(Cn2ccnc2)Sc2c(Cl)cccc2Cl)cc1` (stereo not given), with 63.8%. The same measure for `COc1ccc2[nH]cc(/C=C3/C(=O)Nc4ccc(F)cc43)c2c1`: 84.1%; for `Cn1cc(-c2csc(-c3cn(C)c4ncccc34)n2)c2cccnc21`: 93.7%. The same measure for `O=C(c1ccccc1)c1ccco1`: 98.2%; for `CCCCCCCCCCCCCCCCCc1nccn1CCO`: 80%. As to `CC(C)C(=O)Cc1cnccn1`, the growth is 102%. Consider `COc1ccc(OC)c(/C=C/c2nc(=S)n(-c3ccc(Cl)cc3)[nH]2)c1`, for which the growth is 88.6%. The same measure for `COc1c(C)c2c(c(O)c1C/C=C(\C)CCC(=O)OCCN1CCOCC1)C(=O)OC2`: 16.9%; for `COc1ccc(-c2cc(C(=O)Nc3nc4cc(C)c(C)cc4s3)nc3cc(-c4ccccc4)nn23)cc1OC`: 110%; for `CCOc1nc(-c2ccccc2)cc2c(O)c(-c3nnco3)[nH]c(=O)c12`: 30.6%. Regarding `O=c1[nH]c(=O)n(C2CC(O)C(CO)O2)cc1C(F)(F)F` (stereo not given), the growth is 48.5%. Then `CCOC(=O)c1c2c(c(C)n1Cc1ccccc1)-c1nc(N)ncc1CC2`, with 104%; and `CCCCCCCC/C=C/CCCCCCCC1=NC(C)(C)CN1CC(C)O` (stereo not given), with 38.8%. The same measure for `COc1cc(Oc2cc(-c3cccnc3)ccc2NC(=O)Nc2ccc(F)cc2F)cc(OC)c1OC`: 92.8%; for `COc1cc(C2=NN(C(C)=O)C(c3ccc(OC(C)=O)cc3OC(C)=O)O2)c(OC(C)=O)c2ccccc12` (stereo not given): 8.46% (active).
